Measurements reported in PubChem BioAssay (Tox21).
Inconclusive results are not listed. The source made the active and inactive calls. Unless noted, calls come from the whole dose curve; as a rule, active = well fitted curve in the direction sought with a large enough effect in the repeat runs; inconclusive = weak or mixed curves; inactive = no such curve, though single readings can be large; an effect the other way counts as inactive or inconclusive.

How the values were obtained:
[1] = qHTS assay to test for compound auto fluorescence at 535 nm (green) in HEK293 cells (AID 720680)
[2] = qHTS assay to test for compound auto fluorescence at 460 nm (blue) in HEK293 cell free culture (AID 720681)
Method in brief: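 Test compounds were pinned into cell-free culture medium (DMEM with 10% FBS) and fluorescence was read directly at Ex/Em 405/460 nm. Signals were expressed as fluorescence equivalents of triamterene, with DMSO vehicle as control.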

[3] = qHTS assay to test for compound auto fluorescence at 535 nm (green) in HEK293 cell free culture (AID 720682)
Method in brief: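 Green-label autofluorescence (485 nm excitation, 535 nm emission) measured on compound added to cell-free culture medium (DMEM, 10% FBS). Output is expressed relative to fluorescein.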

[4] = qHTS assay to test for compound auto fluorescence at 590 nm (red) in HEK293 cell free culture (AID 720683)
Method in brief: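 Tox21 10K library compounds were pinned into cell-free DMEM with 10% FBS and fluorescence was read at excitation 540 nm. Activity is expressed as Rose Bengal sodium equivalency.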

[5] = qHTS assay to test for compound auto fluorescence at 590 nm (red) in HepG2 cell free culture (AID 720684)
Method in brief: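 Ex 540 / Em 590 nm read of compound in cell-free MEM (10% FBS). Rose Bengal sodium reference.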

[6] = qHTS assay to test for compound auto fluorescence at 535 nm (green) in HepG2 cell free culture (AID 720686)
[7] = qHTS assay to test for compound auto fluorescence at 460 nm (blue) in HepG2 cells (AID 720687)
Method in brief: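 Cells (2,000/well in MEM with 10% FBS) attached overnight at 37 C, then were exposed to compound or DMSO for 1 hr at 37 C, 5% CO2. Fluorescence read at Ex/Em 405/460 nm, expressed as triamterene-equivalent signal.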

[8] = molecular target: Glucocorticoid receptor (Homo sapiens) (UniProt P04150); assay: qHTS assay to identify small molecule agonists of the glucocorticoid receptor (GR) signaling pathway (AID 720691; active = well fitted activation curve with a large enough effect in the signal ratio in the repeat runs, not every such curve was filed as active; the % refers to the signal ratio)
Glucocorticoid receptor (Homo sapiens), sequence (P04150 whole entry, looked up): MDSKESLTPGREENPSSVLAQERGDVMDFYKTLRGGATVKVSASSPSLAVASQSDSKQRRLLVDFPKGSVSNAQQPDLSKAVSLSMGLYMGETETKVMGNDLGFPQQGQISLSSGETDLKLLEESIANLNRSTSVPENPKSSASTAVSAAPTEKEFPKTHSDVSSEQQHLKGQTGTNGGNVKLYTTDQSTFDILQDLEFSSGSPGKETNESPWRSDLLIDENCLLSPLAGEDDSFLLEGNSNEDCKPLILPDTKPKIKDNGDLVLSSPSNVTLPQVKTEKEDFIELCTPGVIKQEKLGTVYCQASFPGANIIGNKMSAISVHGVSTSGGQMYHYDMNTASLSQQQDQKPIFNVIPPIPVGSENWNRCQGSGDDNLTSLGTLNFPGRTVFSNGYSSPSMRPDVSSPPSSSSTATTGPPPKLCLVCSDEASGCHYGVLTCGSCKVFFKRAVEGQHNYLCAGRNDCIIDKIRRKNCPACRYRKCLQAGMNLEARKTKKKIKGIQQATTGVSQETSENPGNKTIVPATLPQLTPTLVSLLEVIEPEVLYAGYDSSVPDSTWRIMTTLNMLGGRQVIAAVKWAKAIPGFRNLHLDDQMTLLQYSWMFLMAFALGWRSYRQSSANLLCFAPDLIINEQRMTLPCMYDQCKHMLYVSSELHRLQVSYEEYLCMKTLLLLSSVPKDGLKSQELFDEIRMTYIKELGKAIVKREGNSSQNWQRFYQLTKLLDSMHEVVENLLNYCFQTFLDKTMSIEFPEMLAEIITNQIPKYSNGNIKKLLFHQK
Method in brief: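 Agonist-mode qHTS in HeLa cells stably expressing a glucocorticoid-response-element beta-lactamase reporter. Fluorescence intensity read with FRET substrate (2 h, room temperature) after 18 h compound treatment at 37 C.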

[9] = qHTS assay to identify small molecule antagonists of the glucocorticoid receptor (GR) signaling pathway - cell viability counter screen (AID 720693); note: nearly all actives have a fitted effect of over 55% in size
[10] = qHTS assay for identifying genotoxic compounds that show differential cytotoxicity against isogenic chicken DT40 cell lines with known DNA damage response pathways - wild type cell line (AID 743012); note: nearly all actives have a fitted effect of over 60% in size
Method in brief: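 Viability by ATP luminescence (CellTiter-Glo, 30 min RT) after 40 h compound treatment at 37 C/5% CO2, using 300 parental DNA repair-proficient DT40 cells per well.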

[11] = qHTS assay for identifying genotoxic compounds that show differential cytotoxicity against isogenic chicken DT40 cell lines with known DNA damage response pathways - Rev3 mutant cell line (AID 743014); note: nearly all actives have a fitted effect of over 55% in size
[12] = qHTS assay for identifying genotoxic compounds that show differential cytotoxicity against isogenic chicken DT40 cell lines with known DNA damage response pathways - Rad54/Ku70 mutant cell line (AID 743015); note: nearly all actives have a fitted effect of over 60% in size
[13] = qHTS assay to identify small molecule antagonists of the androgen receptor (AR) signaling pathway - cell viability counter screen (AID 743033; note: nearly all actives have a fitted effect of over 45% in size)
[14] = qHTS assay to identify small molecule antagonists of the androgen receptor (AR) signaling pathway using the MDA cell line - cell viability counter screen (AID 743041; note: nearly all actives have a fitted effect of over 45% in size; note: potency is the fitted concentration of half-maximal effect)
Method in brief: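 In this qHTS counter assay, fluorescence intensity after CellTiter-Fluor addition indicated viability of MDA-kb2 AR-luc cells given compounds and R1881 for 16 h at 37C.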

[15] = qHTS assay to identify small molecule antagonists of the thyroid receptor (TR) signaling pathway - cell viability counter screen (AID 743064); note: nearly all actives have a fitted effect of over 50% in size
Method in brief: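 GH3.TRE-Luc rat pituitary cells dosed after 4 hr plating, co-stimulated with T3 at 1 nM final, incubated 23.5 h at 37 C. Viability measured in the same wells by CellTiter-Fluor fluorescence after 30 min further at 37 C.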

[16] = qHTS assay to test for compound auto fluorescence at 460 nm (blue) in HepG2 cell free culture (AID 720685)
Method in brief: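 Cell-free plates of MEM plus 10% FBS received 23 nL compound or DMSO vehicle; blue-channel (405/460 nm) intensity scored against triamterene as reference fluorophore.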

[17] = molecular target: Glucocorticoid receptor (Homo sapiens) (UniProt P04150); assay: qHTS assay to identify small molecule antagonists of the glucocorticoid receptor (GR) signaling pathway (AID 720692; active = well fitted inhibition curve with a large enough effect in the signal ratio in the repeat runs, not every such curve was filed as active; the % refers to the signal ratio)
Method in brief: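 Inhibition of dexamethasone-driven (5 nM final) beta-lactamase expression was measured in GRE-reporter HeLa cells over 18 h at 37C. Fluorescence was read after 2 h with the B/G FRET substrate at room temperature.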
% is set by controls: 0 for no effect and ±100 for the full control effect.

CCCc1nn(C)c2c(=O)[nH]c(-c3cc(S(=O)(=O)N4CCN(C)CC4)ccc3OCC)nc12
inactive: outcome [1] | outcome [2] | outcome [3] | outcome [4] | outcome [5] | outcome [6] | outcome [7] | Potency [8] | outcome [9] | Potency [10] | Potency [11] | Potency [12] | outcome [13] | Potency [14] | Potency [15]

Cc1ccc(C(=O)Nc2ccc(S(=O)(=O)O)c3cc(S(=O)(=O)O)cc(S(=O)(=O)O)c23)cc1NC(=O)c1cccc(NC(=O)Nc2cccc(C(=O)Nc3cc(C(=O)Nc4ccc(S(=O)(=O)O)c5cc(S(=O)(=O)O)cc(S(=O)(=O)O)c45)ccc3C)c2)c1
inactive: outcome [1] | outcome [2] | outcome [3] | outcome [5] | outcome [16] | outcome [6] | outcome [7] | Potency [17] | outcome [9] | Potency [10] | Potency [11] | outcome [13] | Potency [15]

CC1=NN(c2cc(S(=O)(=O)O)ccc2Cl)C(=O)C1N=Nc1ccccc1 (centres undefined)
active: Potency [14] 61.1 µM
inactive: outcome [1] | outcome [2] | outcome [3] | outcome [5] | outcome [6] | outcome [7] | Potency [8] | Potency [17] | outcome [9] | Potency [10] | Potency [11] | Potency [12] | outcome [13]

CC(C(=O)O)c1cccc(Oc2ccccc2)c1 (centres undefined)
inactive: fluorescence, % of fluorescein [1] 0.0474% [at 18.6 µM] | fluorescence, % of fluorescent control [2] -0.022% [at 18.6 µM] | activity change [3] 0.0987% [at 18.6 µM] | fluorescence, % of fluorescent control [4] -0.0434% [at 18.6 µM] | fluorescence, % of Rose Bengal [5] 0.647% [at 18.6 µM] | fluorescence, % of fluorescein control [6] 0.0607% [at 18.6 µM] | fluorescence, % of fluorescent control [7] -0.0143% [at 18.6 µM] | outcome [9] | Potency [10] | Potency [11] | Potency [12] | outcome [13] | Potency [14] | Potency [15]

COc1cc(-c2ccc(=O)[nH]n2)ccc1OC(F)F
inactive: outcome [1] | outcome [2] | outcome [3] | outcome [4] | outcome [5] | outcome [6] | outcome [7] | Potency [10] | Potency [12] | outcome [13] | Potency [14] | Potency [15]

CC1=NS(=O)(=O)c2cc(Cl)ccc2N1
inactive: outcome [1] | outcome [2] | outcome [3] | outcome [5] | outcome [16] | outcome [6] | outcome [7] | Potency [17] | outcome [9] | Potency [10] | Potency [11] | Potency [12] | outcome [13] | Potency [14]

CC[N+](CC)(CC(=O)Nc1c(C)cccc1C)Cc1ccccc1 (tested in a mixture with another compound)
inactive: outcome [1] | outcome [2] | outcome [3] | outcome [5] | outcome [16] | outcome [6] | outcome [7] | outcome [9] | Potency [12] | outcome [13] | Potency [14] | Potency [15]

CC(C)COC(=O)c1ccc(N)cc1
inactive: outcome [1] | outcome [2] | outcome [3] | outcome [5] | outcome [16] | outcome [6] | outcome [7] | Potency [8] | Potency [17] | outcome [9] | Potency [10] | Potency [11] | Potency [12] | outcome [13] | Potency [14]
